# Tau ThT inhib: tau fibrillization inhibition (ThT binding). Potency, µM (doses to about 57.4 µM), for inactives: top-dose activity, negative = inhibition, hits mostly inhibitors. actives 2.1% (n = 270,000). recombinant tau K18 P301L, heparin-induced fibrillization, ThT fluorescence. P10636. AID 1460; active means well fitted curve in the direction sought with a large enough effect; inconclusive means small, poorly fitted or top-dose-only effect, or another doubt; inactive means no such curve, though single readings can be large; an effect the other way counts as inactive or inconclusive; further: nearly all actives have a fitted effect of over 55% in size
# Target sequence (P10636 561-689 P618L limits assumed): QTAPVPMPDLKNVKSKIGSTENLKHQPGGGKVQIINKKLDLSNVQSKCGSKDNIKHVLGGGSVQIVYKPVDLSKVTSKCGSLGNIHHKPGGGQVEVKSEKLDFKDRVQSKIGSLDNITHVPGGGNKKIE
#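 Tau K18 P301L fragment (15 uM unlabeled plus 0.24 uM Alexa 594-labeled) in 100 mM sodium acetate pH 7 with compound, fibrillization induced by 20 uM heparin for 6 hr at 37 C. Thioflavin T (30 uM) added, fluorescence read after 1 hr (ex 450, em 510 nm).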
# KDM4E inh: inhibitors of human JMJD2E histone demethylase; B2RXH2; JMJD2E catalytic domain, FDH-coupled NADH fluorescence (FDH is formaldehyde dehydrogenase); Potency, µM (doses to about 57.1 µM), for inactives: top-dose activity change, negative = inhibition, actives largely listed as inhibitors; actives 1.6% (n = 230,000);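 further: 0% = wells with enzyme and -100% = buffer wells without enzyme; nearly all actives have a fitted effect of over 50% in size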
# ALDH1A1 block: ALDH1A1 (human) enzyme inhibition; P00352; Purified ALDH1A1, NADH fluorescence, propionaldehyde substrate; Potency, µM (highest dose often 75.3 µM), inactives show at the highest dose activity, negative = inhibition, most hits filed as inhibitors; actives 7.3% (n = 220,000);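 further: plate controls were no enzyme wells and a reference inhibitor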
# Target sequence (P00352 whole entry, looked up): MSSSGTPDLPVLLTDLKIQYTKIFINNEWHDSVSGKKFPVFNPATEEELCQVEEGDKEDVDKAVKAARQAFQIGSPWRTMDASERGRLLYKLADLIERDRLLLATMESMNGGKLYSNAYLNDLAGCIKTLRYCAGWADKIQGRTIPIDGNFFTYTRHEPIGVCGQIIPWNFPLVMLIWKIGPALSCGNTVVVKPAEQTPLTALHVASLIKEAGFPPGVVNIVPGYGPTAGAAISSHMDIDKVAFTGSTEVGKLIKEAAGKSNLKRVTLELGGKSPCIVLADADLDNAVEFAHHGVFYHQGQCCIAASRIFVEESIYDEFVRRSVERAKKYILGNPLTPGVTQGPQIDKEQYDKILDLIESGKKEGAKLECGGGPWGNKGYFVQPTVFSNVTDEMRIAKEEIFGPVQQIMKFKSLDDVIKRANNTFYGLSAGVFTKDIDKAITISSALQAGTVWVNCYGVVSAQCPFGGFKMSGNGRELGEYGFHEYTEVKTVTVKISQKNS
# Tau fluor counter: counter-screen for tau fibril formation inhibitors. tau K18 P301L (four-repeat tau fragment) Alexa594 fluorescence, heparin fibrillization. Potency, µM (doses to about 57.7 µM), for the others: top-dose activity change, negative = decrease. actives 0.93% (n = 280,000). AID 1463; active means well fitted curve in the direction sought with a large enough effect; inconclusive means small, poorly fitted or top-dose-only effect, or another doubt; inactive means no such curve, though single readings can be large; an effect the other way counts as inactive or inconclusive; further: nearly all actives have a fitted effect of over 55% in size
#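 Human K18 P301L tau (15 uM unlabeled plus 0.24 uM Alexa 594-labeled, final) in 100 mM sodium acetate pH 7 was mixed with compound and 20 uM heparin and incubated 6 hr at 37 C.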
# HPGD block: HPGD (human) dehydrogenase inhibition | Potency, µM, inactives show at the highest dose activity change, negative = inhibition, actives largely listed as inhibitors | purified HPGD, NADH fluorescence kinetic, PGE2 substrate | AID 894 | actives 4.3% (n = 150,000)
#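 NADH formation kinetics: reaction with 30 uM PGE2 and 1 mM NAD+ (final), 20 nM enzyme, Tris-HCl pH 8 with Tween 20, after 15 min compound preincubation at room temperature. Fluorescence change, last versus first of five reads.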
# Tau fibril FP: tau fibrillization inhibition (FP). P10636. K18 P301L tau heparin fibrillization, Alexa594 FP, 6 h. Potency, µM (top dose mostly 57.7 µM), for inactives: top-dose activity, negative = inhibition, most hits filed as inhibitors. actives 0.39% (n = 280,000). AID 1468; active means well fitted curve in the direction sought with a large enough effect; inconclusive means small, poorly fitted or top-dose-only effect, or another doubt; inactive means no such curve, though single readings can be large; an effect the other way counts as inactive or inconclusive; further: nearly all actives have a fitted effect of over 55% in size
#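 Quantitative HTS format: compounds meet 15 uM recombinant K18 P301L tau and Alexa 594-tau tracer in 100 mM sodium acetate pH 7; 20 uM heparin triggers fibrillization at 37 C over 6 hr; FP gives the signal.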
# Active calls of the source: *; ? = inconclusive; nt = no result shown; [ ] = dose if it differs, or a comment. This is a sample that favours compounds with a hit; in the whole collection about 9.9% have one here. Unless noted, the call rests on the fitted dose curve; in most records, active means well fitted inhibition curve with a large enough effect (not every such curve was filed as active); inconclusive means small, poorly fitted or top-dose-only effect, or another doubt; inactive means no such curve, though single readings can be large or run the other way. Unless noted, on the % scale 0 is the no-effect control and ±100 the full control effect; potency means the concentration at half of the fitted maximal effect.
SMILES,Tau ThT inhib,KDM4E inh,ALDH1A1 block,Tau fluor counter,HPGD block,Tau fibril FP
O=C(O)Cc1cn(Cc2ccc(F)cc2)c2ccccc12,-3%,-11%,-5%,-2%,nt,4%
Cc1cc(NC(=O)CN2CCOCC2)n(-c2nc3ccccc3s2)n1,-9%,-2%,22µM*,-8%,-8%,-18%
COc1ccc(-c2[nH]c(-c3ccc(OC)c(OC)c3)nc2SCC(=O)Nc2ccccc2)cc1,-7%,nt,nt,6.3µM*[quencher],nt,12%
COc1ccc(C(=O)/C=C/c2ccc(OC3CSC3)cc2)cc1OC,?,-3%,?,10%,14µM*,12%
CCc1ccccc1NC(=O)CC1Sc2ccc(C(F)(F)F)cc2NC1=O (stereo not given),12%,nt,nt,5%,nt,-9%
O=C(CCc1n[nH]c(=O)[nH]c1=O)Nc1cccc([N+](=O)[O-])c1,?,0%,-3%,-20%,nt,-14%
CCCN(CCC)C(=O)c1cc2c(=O)n3cccc(C)c3nc2n1C,-18%,nt,nt,-3%,nt,-7%
Cc1cc(N=Nc2ccccc2)c(NCC(O)C(O)C(O)CO)cc1C (stereo not given),14µM*,-12%,-5%,?,nt,16%
CC(N=Cc1cccc(O)c1O)c1ccccc1 (stereo not given),5µM*,14µM*,?,?,2.8µM*,?
Cn1c(=O)cc(SCC(=O)NCC2CCCO2)c2ccc(Cl)cc21 (stereo not given),-5%,?,-8%,-1%,14µM*,4%
CCCc1cc(N2CCN(c3cc(Cl)ccc3C)CC2)n2cnnc2n1,?,nt,nt,-3%,nt,-6%
O=C(CSc1nnc(-c2cccnc2)n1C1CCCCC1)NC1CCCCC1,-4%,0%,1%,3%,-19%,-1%
COc1ccc(NC(=O)/C(C#N)=C/c2ccc(Sc3nncn3C)c([N+](=O)[O-])c2)cc1,?,-16%,11µM*,-26%,nt,3%
N#C/C(=C\c1cc(Cl)cc(Cl)c1O)C(=O)NC1CCCCC1,?,?,32µM*,-27%,?,-11%
COCCCn1cnnc1SCC(=O)Nc1ccc(S(=O)(=O)N2CCCC2)cc1,-14%,4%,11µM*,-13%,-7%,-8%
O=C(O)C1C(c2ccccc2)C(C(=O)Oc2ccccc2)C1c1ccccc1 (stereo not given),-3%,8%,16µM*,2%,-5%,3%
Cc1ccc(CNC(=O)CN2C(=O)C3CCCCN3c3ccc(C(=O)N4CCCC4)cc32)cc1 (stereo not given),0%,nt,nt,2%,nt,-2%
CCc1ccccc1NC(=O)C1=C(C)C(=O)OC12CCCCCC2,-2%,nt,nt,-5%,nt,-3%
CO/N=C(/C(=O)N[C@H]1C(=O)N2C(C(=O)O)=C(COC(C)=O)CSC12)c1csc(N)n1 (stereo not given in full),?,-15%,?,-13%,-25%,-15%
CC(C)CC(=O)Nc1cccc(-c2nc3ccccc3[nH]2)c1,-5%,?,nt,-17%,nt,-19%
Cc1cccc(C)c1OCc1nc2ccccc2c(=O)n1/N=C/c1c[nH]c2ccccc12,-5%,?,-8%,3.5µM*[quencher],nt,?
Cc1ccc2c(c1)c(=O)c(S(=O)(=O)c1ccc(C)c(C)c1)cn2CC(=O)Nc1ccccc1,1%,nt,nt,-16%,nt,?
COc1ccc(-c2nsc(SCC(=O)Nc3cc(C)on3)n2)cc1,-8%,3%,28µM*,-4%,25µM*,-8%
CN1C(CC(=O)Nc2ccc(Cl)cc2Cl)c2ccccc2CC1(C)C (stereo not given),?,?,nt,-16%,nt,-9%
N#Cc1ccc(CN2CC3(CCN(C(=O)c4ccco4)CC3)C2)cc1,nt,nt,-10%,nt,-8%,nt
SMILES,Tau ThT inhib,KDM4E inh,ALDH1A1 block,Tau fluor counter,HPGD block,Tau fibril FP
COc1cc(C(=O)Nc2ccc3oc(-c4ccccc4)nc3c2)cc(OC)c1OC,15%,nt,nt,?,nt,?
Cc1ccc([N+](=O)[O-])cc1NC(=S)NC(=O)c1cccnc1,-3%,2%,-6%,-6%,nt,2%
O=C1S/C(=C\C=C\c2ccco2)C(=O)N1c1ccc(O)cc1,14µM*,1%,18µM*,16µM*[quencher],-13%,?
O=c1ccc2ccc(O)c(O)c2o1,?,7.1µM*,?,-24%,?,?
COc1ccc(C2CC(c3ccccc3)=NN2C(=O)c2cccs2)cc1 (stereo not given),-14%,-84%,-13%,7.9µM*[quencher],nt,?
Cc1ccccc1NC(=O)CSCC(=O)Nc1ccccc1C,-9%,5%,-1%,-4%,18µM*,4%
COc1ccc(Cn2c(C(=O)O)c(CNCCc3ccccc3Cl)c3ccc(C)cc32)cc1,-16%,nt,nt,-28%,nt,0%
CN=c1scc(-c2ccc([N+](=O)[O-])cc2)n1/N=C/c1ccco1,3.5µM*,14%,1%,-29%,nt,-6%
O=C(CN1CCN(S(=O)(=O)c2ccccc2)CC1)Nc1ccc([N+](=O)[O-])cc1,-1%,-4%,-15%,-7%,-13%,6%
CCOc1ccc(Nc2oc(-c3ccc(COc4ccc(OC)cc4)o3)nc2C#N)cc1,?,nt,nt,?,nt,-2%
O=C(Cn1cnc2ccccc2c1=O)Nc1nnc(SCc2ccccc2)s1,5%,2%,9%,-9%,22µM*,-15%
COCCn1c(SCC(=O)Nc2cccc(C)c2C)nc2c(oc3ccccc32)c1=O,?,nt,nt,-17%,nt,-3%
Cc1nc2ccccn2c1C(=O)OCC#N,-5%,10%,16µM*,-2%,nt,-1%
CSC1=NC(C)(C)C=C(/C=C/c2ccc(Cl)cc2)N1,?,-14%,20µM*,-3%,nt,2%
COc1cc(N2C(=O)C=CC2=O)c(OC)cc1Cl,?,1%,8.9µM*,0%,nt,-3%
CNc1cc(N2CCN(S(=O)(=O)N(C)C)CC2)ccc1[N+](=O)[O-],16µM*,-6%,-11%,-2%,nt,-2%
Cc1ccc(S(=O)(=O)NC(=O)Nc2c(C)n(C)n(-c3ccccc3)c2=O)cc1,-7%,2%,2%,-2%,-11%,0%
Cc1ccc(-c2onc(C)c2C)cc1S(=O)(=O)NCc1cccs1,-5%,nt,nt,-18%,nt,-5%
Cc1ccc(NC(=O)CCl)c(C)c1,-9%,6%,0.28µM*,-2%,nt,0%
N#Cc1c(/N=C/c2ccco2)sc2c1CCC2,?,-5%,-5%,-16%,-7%,-5%
C/C(Cc1ccccc1)=N\NC(=O)CCCCCC(=O)N/N=C(\C)Cc1ccccc1,-4%,36%,11µM*,1%,-1%,1%
